BoNT-F LC inh – BoNT F light chain protease inhibition; Multiplex microsphere protease cleavage assay, flow cytometry; inhibition, % at 10 µM; 0.22% of 360,000 active; in the data active = inhibition above about 35%, passing the limit was not always enough; inconclusive = no clear call, values can overlap the other calls
Bead autofluor – flagged as autofluorescent in microsphere protease counterscreen. compound autofluorescence counterscreen, microsphere flow cytometry; stronger effect = higher value. fluorescence intensity (concentration not given with the values). 3.1% of 360,000 active. AID 624483; in the data active = fluorescence intensity above about 16000; inconclusive = no clear call, values can overlap the other calls
BoNT A protease – inhibitors of Botulinum neurotoxin A light chain protease; inhibition, % at 10 µM; 0.17% of 360,000 active; AID 588499; multiplex microsphere protease substrate cleavage, flow cytometry
Anthrax LF inh2 – inhibitors of Bacillus anthracis lethal factor protease. AID 588501. 0.12% of 360,000 active. multiplex microsphere protease cleavage assay, LF. P15917. inhibition, % at 10 µM
Target sequence (P15917 whole entry, looked up): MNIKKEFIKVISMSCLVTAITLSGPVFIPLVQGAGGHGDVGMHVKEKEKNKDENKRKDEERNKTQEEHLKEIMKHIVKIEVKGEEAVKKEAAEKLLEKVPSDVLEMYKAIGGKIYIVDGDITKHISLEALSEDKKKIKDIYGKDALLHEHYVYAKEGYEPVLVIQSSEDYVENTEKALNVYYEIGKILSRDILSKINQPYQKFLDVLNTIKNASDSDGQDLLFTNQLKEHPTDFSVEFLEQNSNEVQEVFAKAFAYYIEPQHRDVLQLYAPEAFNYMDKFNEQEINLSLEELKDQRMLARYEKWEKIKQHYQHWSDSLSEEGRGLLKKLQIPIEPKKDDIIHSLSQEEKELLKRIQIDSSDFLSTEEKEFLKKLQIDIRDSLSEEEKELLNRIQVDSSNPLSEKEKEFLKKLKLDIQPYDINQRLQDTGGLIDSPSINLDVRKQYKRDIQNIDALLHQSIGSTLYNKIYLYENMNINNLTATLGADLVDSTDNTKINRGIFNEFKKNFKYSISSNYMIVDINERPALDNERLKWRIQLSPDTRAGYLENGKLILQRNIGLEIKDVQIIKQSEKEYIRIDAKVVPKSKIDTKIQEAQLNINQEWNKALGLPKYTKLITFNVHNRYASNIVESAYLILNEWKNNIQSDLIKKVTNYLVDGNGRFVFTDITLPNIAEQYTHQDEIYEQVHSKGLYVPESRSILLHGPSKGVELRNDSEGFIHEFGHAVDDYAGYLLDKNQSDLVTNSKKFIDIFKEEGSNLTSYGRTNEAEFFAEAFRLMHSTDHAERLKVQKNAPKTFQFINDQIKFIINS
BoNTA LC inh 1 – blocks botulinum neurotoxin A light chain protease; shares compounds with BoNT-F LC inh; multiplex microsphere protease assay, flow cytometry; inhibition, % at 10 µM; 3% of 720 active; AID 602139; in the data active = inhibition above about 32%
BoNT-F LC CP1 – inhibitors of Botulinum neurotoxin F light chain protease; shares compounds with BoNT-F LC inh; multiplex microsphere protease cleavage assay, flow cytometry; inhibition, % at 10 µM; 720 tested, under 10 active; AID 602140; call rule not given here
Anthrax LF CP1 – inhibitors of Bacillus anthracis lethal factor protease; inhibition, % at 10 µM; multiplex microsphere protease cleavage assay, LF; AID 602142; 720 tested, under 10 active; shares compounds with BoNT-F LC inh; call rule not given here
Large screens that a line does not name were inactive (follow-up assays come after a bar, where shown). Only some compounds are listed: those with a hit (about 3.5% of all), similar ones and a draw of the others. Cut-off read from the data, not from the text of the source, unless noted: active = inhibition above about 30%; inconclusive = no clear call, values can overlap the other calls; inactive = below that.

CCC(Sc1nc2ccccc2o1)C(=O)O (stereo not drawn)	none
Cc1cnc(NC(=O)c2ccc(-c3nc4ccccc4s3)o2)s1	BoNT A protease 34 | BoNTA LC inh 1 inactive | BoNT-F LC CP1 inactive | Anthrax LF CP1 inactive
CC1c2cc3c(cc2CCN1C(=O)c1cccc(Cl)c1)OCCCO3 (stereo not drawn)	none
CCOC(=O)C1CCN(Cc2ccc(F)cc2F)CC1	none
CSc1ccc(-c2c(C#N)c(N)nc3c2CCCC3)cc1	none
Cc1nn2c(-c3ccncc3)nnc2c2ccccc12	none
Nc1nc2ccccc2nc1N1CCCC1	BoNT-F LC inh 42, BoNT A protease 32 | BoNTA LC inh 1 inactive | BoNT-F LC CP1 inactive | Anthrax LF CP1 inactive
CCC[C@H]1CN(c2ccccc2)C(=O)[C@@H]1CC(=O)Nc1ccc(Br)cc1	none
CCOC(=O)/C=C1\SCC(=O)N1CC(=O)Nc1ccc(OC)c(OC)c1	none
CCNc1nc(NCC)n2c(SCC(=O)Nc3ccc(C)c(C)c3)nnc2n1	BoNT-F LC inh 37, Bead autofluor inconclusive | BoNTA LC inh 1 inactive | BoNT-F LC CP1 inactive | Anthrax LF CP1 inactive
CCN(CC)S(=O)(=O)c1ccc(NCCc2ccccn2)nc1	none
COc1ccc(C(=O)NCc2ccc3c(c2)cc(C)n3C)cc1OC	BoNT A protease 92 | BoNTA LC inh 1 inactive | BoNT-F LC CP1 inactive | Anthrax LF CP1 inactive
COc1ccc(CNCCc2ccc(Cl)cc2)cc1OCc1ccccc1	none
COc1ccc(S(=O)(=O)Nc2ccc3c(c2)C(=O)N([C@H](C)CO)C[C@H](C)[C@@H](CN(C)C(=O)NC2CCCCC2)O3)cc1	none
COc1ccc(-n2nc(C(=O)NCC(=O)Nc3cccc(Cl)c3)c3ccccc3c2=O)cc1OC	BoNT-F LC inh 51 | BoNTA LC inh 1 inactive | BoNT-F LC CP1 inactive | Anthrax LF CP1 inactive
COc1ccc(NC(=O)C2CC(c3ccc(Cl)cc3)=NO2)cc1 (stereo not drawn)	Anthrax LF inh2 45 | BoNTA LC inh 1 inactive | BoNT-F LC CP1 inactive | Anthrax LF CP1 inactive
Cc1onc(-c2ccccc2Cl)c1C(=O)Nc1ccc(S(=O)(=O)NCC2CCCO2)cc1 (stereo not drawn)	none
Cc1cc(C)n(-c2cc(N3CCOCC3)ncn2)n1	none
C#CCN(C[C@H]1[C@H](OC(=O)Nc2c(C)noc2C)[C@H](OC(=O)Nc2c(C)noc2C)C[C@H]2C(=O)N(c3ccccc3)C(=O)[C@@H]12)S(=O)(=O)c1ccc(C)cc1	none
COc1ccc(NS(=O)(=O)c2ccc(NC(=S)NC(=O)C(C)C)cc2)cc1	none
C[C@H](CO)N1C[C@H](C)[C@@H](CN(C)Cc2ccc(Cl)c(Cl)c2)Oc2c(NS(=O)(=O)c3cn(C)cn3)cccc2C1=O	none
O=C(NCCc1ccc2c(c1)OCCO2)c1cc(S(=O)(=O)N2CCCC2)ccc1Br	none
O=C(Nc1ccccc1)C1CCN(c2nccs2)CC1	BoNT-F LC inh inconclusive, Bead autofluor inconclusive, BoNT A protease 40, Anthrax LF inh2 40 | BoNTA LC inh 1 inactive | BoNT-F LC CP1 inactive | Anthrax LF CP1 inactive
O=C(Nc1cccc(O)c1)c1c(O)c2ccccc2[nH]c1=O	BoNT-F LC inh 36 | BoNTA LC inh 1 inactive | BoNT-F LC CP1 inactive | Anthrax LF CP1 inactive
C[n+]1ccn(CC(=O)c2cc(C(C)(C)C)c(O)c(C(C)(C)C)c2)c1	none
Cc1ccc(-n2nnc3c(=O)n(Cc4ccccc4C)cnc32)cc1	none
CCCCCn1c(=O)c(C(=O)Nc2ncccc2C)c(O)c2ccccc21	BoNT-F LC inh 38 | BoNTA LC inh 1 inactive | BoNT-F LC CP1 inactive | Anthrax LF CP1 inactive
CC1=C(C(=O)N2CCCCC2)C2(CCC(C)CC2)OC1=O (stereo not drawn)	none
O=C(c1cc(Cl)nc2ccccc12)N1CCN(Cc2ccc3c(c2)OCO3)CC1	none
CCOC(=O)CCCCC(=O)c1[nH]c(=O)[nH]c1CN1CCOCC1	BoNT-F LC inh 59 | BoNTA LC inh 1 inactive | BoNT-F LC CP1 inactive | Anthrax LF CP1 inactive
Cc1sc2ncnc(N3CCC(C(=O)Nc4sc5c(c4C(N)=O)CCC(C)C5)CC3)c2c1C (stereo not drawn)	none
O=C(Nc1ccc(S(=O)(=O)Nc2ccccn2)cc1)c1cccc(Cl)c1	BoNT-F LC inh 36 | BoNTA LC inh 1 inactive | BoNT-F LC CP1 inactive | Anthrax LF CP1 inactive
